Measured values published in PubChem BioAssay AID624351 (Southern Research Specialized Biocontainment Screening …, 2012).
Out of some 2,400 compounds screened, about 1,400 (58%) were called active.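 Rule for the calls: active = inhibition of 30% or more at any tested dose; inconclusive = primary hits over the limit that were never retested; inactive = the rest.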 The set was probably picked from earlier hits. The list shows a part of the results.

Assay: coupled detection enzyme interference, dose response, artefact control for MgcRacGAP inhibitor project, biochemical, coupled enzyme counter-screen (AID 624351);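 note: signal is the ADP detection kit reading of free GDP without any GAP enzyme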
Conditions: ADP Hunter coupled enzyme counter-screen, fluorescence, no MgcRacGAP; series mostly up to 80 µM

Row | Structure (SMILES) | IC50
1 | O=C(COc1ccccc1[N+](=O)[O-])N/N=C/c1ccc(O)cc1 | 70.9 µM (active)
2 | NC(=NCCCCCCN=C(N)/N=C(\N)Nc1ccc(Cl)cc1)/N=C(\N)Nc1ccc(Cl)cc1 | inactive
3 | C[n+]1c(-c2ccccc2)cc2c(=Cc3ccccc3)c3ccccc3n21 | inactive
4 | O=c1[nH][nH]cc1C=Nc1ccc(Cl)cc1Cl | inactive
5 | COc1ccc(OC)c(CN2CCN(Cc3ccc(OC)c(OC)c3OC)CC2)c1 | inactive
6 | COC(=O)c1ccc(CNC(=O)COC(=O)/C=C/c2ccc(O)c(OC)c2)cc1 | 31 µM (active)
7 | COC(=O)/C(=C/Nc1ccc(O)cc1)[N+](=O)[O-] | 23.9 µM (active)
8 | Oc1ccc(N2CCN(C(=S)NCCc3ccccc3)CC2)cc1 | 32.2 µM (active)
9 | O=C(CNc1ccc(Oc2ccccc2)cc1)N1CCOCC1 | inactive
10 | CSc1nc(O)c(/C=C2\C=Nc3ccccc32)[nH]1 | 33.2 µM (active)
11 | CCN1CCN(c2ccc(N=Cc3ccc(O)cc3O)cc2)CC1 | 38.2 µM (active)
12 | CCOc1cc(/C=N\NC(=O)c2c(C)nc3ccccn23)ccc1O | 83.5 µM (active)
13 | N#C/C(=C/c1ccc(O)c(O)c1)C(=O)NCc1ccc(Cl)cc1 | 36.5 µM (active)
14 | Oc1ccc(-c2csc(NCc3ccco3)n2)cc1 | 24 µM (active)
15 | COc1cc(/C=C2/SC(=S)N(c3c(C)n(C)n(-c4ccccc4)c3=O)C2=O)ccc1O | 48.2 µM (active)
16 | COc1cccc(CNc2ccc(N3CCC(C)CC3)cc2)c1OC | 6.68 µM (active)
17 | COc1cc(/C=C/C(=O)OCC(=O)Nc2ccc(S(=O)(=O)N3CCCC3)cc2)ccc1O | 45.7 µM (active)
18 | COc1cc(C2NC(=O)C(C#N)=C(S)N2c2ccccc2)ccc1OC(C)C (stereo not drawn) | inactive
19 | CCS(=O)(=O)NC(C)C(c1cccs1)N1CCN(c2ccc(OC)cc2)CC1 (stereo not drawn) | 81.8 µM (active)
20 | COc1ccc(-n2cccc2/C=C/[N+](=O)[O-])cc1 | inactive
21 | CCOc1cc(/C=C2\N=C3CCCCCN3C2=O)ccc1O | 55.8 µM (active)
22 | CS(=O)(=O)C1=NSC2=NC(=O)/C(=C\c3ccc(OC(=O)c4ccco4)c(Br)c3)C(=N)N21 | inactive
23 | COc1cc(/C=N/Nc2ncc(C(F)(F)F)cc2Cl)cc(OC)c1O | inactive
24 | Cc1cc2[nH]c3c(c[n+](C)c4ccccc34)c2cc1C | inactive
25 | CN(C)c1ccc(N=C/C=C2\N(C)c3ccccc3C2(C)C)cc1 | 12.4 µM (active)

Row | Structure (SMILES) | IC50
26 | Nc1ccc2nc(N)sc2c1 | 11 µM (active)
27 | O=C1C(Nc2ccc(O)cc2)=C/C(=N/S(=O)(=O)c2cccs2)c2ccccc21 | 50.8 µM (active)
28 | CN(C)c1ccc(/C=N/O)cc1 | 23.9 µM (active)
29 | COc1nc(N)nc(NC(=O)c2cccs2)c1N=O | inactive
30 | CC(C)c1ccc(CNc2ccc(N3CCOCC3)cc2)cc1 | 7.52 µM (active)
31 | Cc1ccc(Nc2c(-c3ccco3)nc3ccccn23)cc1 | inactive
32 | Cc1ccc(OCCCN2CCCC2)c(C)c1 | inactive
33 | Cc1cc(C)c(OCCCCNCc2ccccc2)c(Cl)c1 | inactive
34 | Cc1ccc(C2=NOC(=O)/C2=C\c2ccc(C)o2)cc1 | inactive
35 | CN(C)c1nc(=NCc2cccs2)ss1 | inactive
36 | COc1cc(/C=N/Nc2nc(C)cc(=O)[nH]2)ccc1O | 24.9 µM (active)
37 | COc1ccc(Oc2c(-c3ccc(O)cc3O)n[nH]c2C)cc1 | 49.1 µM (active)
38 | Nc1ccc(N2CCN(c3ccccc3)CC2)c(F)c1 | 37.9 µM (active)
39 | COc1ccc2c(c1)-c1nc(/N=C/c3c(O)ccc4ccccc34)sc1CC2 | 62.7 µM (active)
40 | O=C1Nc2ccccc2C1=Nc1ccc2[nH]c3ccccc3c2c1 | 23.4 µM (active)
41 | O=C(c1cccc(Cl)c1)N1CCN(C2CCCCC2)CC1 | inactive
42 | Nc1ccc(Nc2nc(-c3cc4ccccc4oc3=O)cs2)cc1 | inactive
43 | S=C(NCc1ccco1)NCc1ccco1 | inactive
44 | C=CCc1ccc(OCCOCCNCCCC)c(OC)c1 | inactive
45 | Cc1ncc(CO)c(/C=N/Nc2ccc(C(F)(F)F)cn2)c1O | inactive
46 | COc1ccc(OC)c(CN2CCN(Cc3cccc4ccccc34)CC2)c1 | inactive
47 | Oc1ccc(/C=N/Nc2nccnc2Cl)cc1 | 21.1 µM (active)
48 | Nc1ccccc1Nc1ccccc1 | 34 µM (active)
49 | O=S(=O)(c1ccc2ccccc2c1)N1CCN(c2ccc(O)cc2)CC1 | 39.5 µM (active)
50 | Cc1nc2c(=O)[nH]c(=S)[nH]c2[nH]c1=O | inactive

Row | Structure (SMILES) | IC50
51 | CN(C)CCNc1ccc2nnn3c4ccc(O)cc4c(=O)c1c23 | inactive
52 | O=C1/C(=C\c2ccc(O)c(O)c2)N=C2CCCCCN12 | 18.3 µM (active)
53 | COC(=O)c1ccc2c(c1)C(C)(C)C(/C=C/c1ccccc1O)=[N+]2C | inactive
54 | Cn1c(=O)[nH]c(=O)c2c1[nH]c(=S)n2Cc1ccccc1 | 19.2 µM (active)
55 | OC1CCN(C(=S)Nc2ccc(Nc3ccccc3)cc2)CC1 | 36.5 µM (active)
56 | CC(CCN1CCN(CCO)CC1)c1ccccc1 (stereo not drawn) | inactive
57 | COc1ccc(/C=N/NC(=O)c2cccc(S(=O)(=O)N3CCCC3)c2)cc1O | 55.4 µM (active)
58 | CC(C)CN(Cc1c(O)ccc2ccccc12)CC(C)C | 53.2 µM (active)
59 | CCOc1cc(/C=C2\C(=O)ON=C2c2ccccc2)cc(Br)c1O | inactive
60 | CCN(CC)c1ccc(NC(=O)CCN2C(=O)c3ccccc3S2(=O)=O)c(C)c1 | inactive
61 | CC(=O)N1CCN(c2ccc(NCc3ccc(F)cc3)cc2)CC1 | 10.9 µM (active)
62 | Cc1cc(NC(=O)CN2CCN(C)CC2)no1 | inactive
63 | O=C(c1cc(C2CC2)nn1-c1ccccc1)N1CCN(c2ccc(O)cc2)CC1 | 42.2 µM (active)
64 | COc1cc(/C=N/n2c(C3CCCCC3)n[nH]c2=S)ccc1O | 51.8 µM (active)
65 | Cc1cc(C)c(C)c(S(=O)(=O)Nc2ccc(O)cc2)c1C | 48.5 µM (active)
66 | COc1cc(/C=N/N=C2/C(=O)Nc3ccccc32)cc(OC)c1O | 59.2 µM (active)
67 | O=C(CCl)NCCN1C(=O)S/C(=C\c2cccnc2)C1=O | inactive
68 | CCN(CC)CCNCC(=O)Nc1ccc(Oc2ccccc2)cc1 | inactive
69 | Nc1ccccc1Sc1ccc(C(=O)c2ccccc2C(=O)O)cc1[N+](=O)[O-] | inactive
70 | COc1ccc(S(=O)(=O)/N=C2\C=C(Nc3ccc(O)cc3)C(=O)c3ccccc32)cc1 | 52 µM (active)
71 | COCCNCCOCCOc1ccc(Cl)c(C)c1 | inactive
72 | NC1=NC(=O)S/C1=C\c1ccc(O)cc1 | 20.2 µM (active)
73 | COc1ccc(N2CCN(C(c3cccs3)C(C)NC(=O)c3ccco3)CC2)cc1 (stereo not drawn) | inactive
